According to PubChem BioAssay AID1903 (Southern Research Specialized Biocontainment Screening …, 2009):
Among all 310,000 compounds or so, about 1,200 (0.39%) were called active. The rule behind the calls is not given here. Not all results are given here. Potency and affinity values are given separately.

The compounds below were run against Large T antigen (Simian virus 40) (UniProt P03070) (assay: TAg ATPase/helicase activity blockers – biochemical (AID 1903)). Conditions: SV40 large T antigen ATPase/helicase inhibition assay; at 20 µM; hits give high values.
Chain of Large T antigen (Simian virus 40) (P03070 whole entry, looked up): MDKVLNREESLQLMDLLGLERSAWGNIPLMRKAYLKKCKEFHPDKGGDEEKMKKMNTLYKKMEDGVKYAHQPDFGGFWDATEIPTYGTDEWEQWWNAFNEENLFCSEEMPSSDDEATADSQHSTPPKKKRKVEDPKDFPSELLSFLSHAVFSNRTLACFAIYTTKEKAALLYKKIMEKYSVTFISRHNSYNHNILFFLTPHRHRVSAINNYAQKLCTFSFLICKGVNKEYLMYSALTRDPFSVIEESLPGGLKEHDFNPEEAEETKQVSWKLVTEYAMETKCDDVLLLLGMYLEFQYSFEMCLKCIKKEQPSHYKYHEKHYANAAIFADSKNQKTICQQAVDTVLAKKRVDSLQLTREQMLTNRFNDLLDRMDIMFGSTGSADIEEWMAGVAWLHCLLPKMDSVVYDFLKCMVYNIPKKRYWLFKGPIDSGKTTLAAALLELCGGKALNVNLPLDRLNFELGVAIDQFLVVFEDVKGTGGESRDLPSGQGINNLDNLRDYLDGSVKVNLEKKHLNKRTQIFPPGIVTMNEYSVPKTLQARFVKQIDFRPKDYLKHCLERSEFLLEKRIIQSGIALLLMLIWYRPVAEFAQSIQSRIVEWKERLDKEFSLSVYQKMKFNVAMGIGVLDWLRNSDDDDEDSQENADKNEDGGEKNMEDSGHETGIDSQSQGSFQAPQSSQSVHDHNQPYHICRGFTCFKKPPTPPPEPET

inhibition, inactive:
CCN(CC)CCn1c2c(c(SCC(=O)Nc3ccc4c(c3)OCO4)nc1=O)CCC2 8.82%
O=C(O)C1=C[C@H](c2ccc3c(c2)OCO3)C[C@H](OCc2ccc(CO)cc2)O1 9.17%
COc1ccccc1-c1cc(C(F)(F)F)nc(S(=O)(=O)CCCC(=O)NCc2ccc(F)cc2)n1 23.6%
CCOc1ccc(C(=O)CCc2nc3ccccc3s2)cc1 17.3%
CCOC(=O)/C(C#N)=C/c1c(N2CCN(c3ccccc3)CC2)nc2c(C)cccn2c1=O 2.5%
COc1cc(Cl)c(C)cc1Nc1ncccn1 5.51%
CCCCCNC(=O)Cn1c(=O)c2c(ncn2CC(C)C)n(Cc2ccccc2)c1=O 9.03%
O=C(CSc1nnc(NC(=O)c2c(F)cccc2F)s1)NCc1ccccc1 9.61%
COCCn1c(=O)[nH]c2cc(C(=O)NCCN3CCN(c4ccccc4)CC3)ccc2c1=O 0.98%
Nc1nc2cc(S(=O)(=O)NC3=NCCCCC3)ccc2s1 37.1%
CCc1ccc(C(=O)OCC(=O)Nc2cccc(S(=O)(=O)NC3=NCCCCC3)c2)cc1 23%
O=S(=O)(NC1=NCCCCC1)c1ccc2ccccc2c1 7.96%
O=S(=O)(Nc1nc2c(s1)CCCC2)c1ccc2ccccc2c1 21.8%
CC1CC(=O)C2=C(C1)Nc1ccccc1N(C(=O)COc1ccccc1)C2c1ccco1 (stereo unspecified) 5.78%
CCN(CC)Cc1c(O)ccc2c(=O)c(Oc3ccccc3OC)c(C)oc12 13.5%
Cc1c(-c2ccc(F)cc2)[n+](=O)c(-c2ccc(F)cc2)c(C)n1[O-] 17.5%
CC(C)(C)c1ccc(C(=O)NNC(=S)NCc2ccco2)cc1 12.7%
Cc1ccccc1Nc1c(-c2cccnc2)nc2ccccn12 11.7%
Cc1ccc2nc(-c3ccccn3)c(Nc3ccccc3C)n2c1 16.6%
Cc1ccc2nc(-c3ccncc3)c(NC3CCCC3)n2c1 11.4%
c1ccc(-c2nc3ccccn3c2NC2CCCC2)nc1 35%
CCCCCCC(=O)Oc1cccc(N2C(=O)C3CCCCC3C2=O)c1 (stereo unspecified) 4.91%
CCOC(=O)N1CCN(S(=O)(=O)c2ccc(OCC(=O)OC)c(Cl)c2)CC1 -13.8%
N#C/C(=C\c1ccc2c(c1)OCO2)C(=O)NCc1ccco1 6.96%
CC(c1ccccc1)N1CCC(CNC(=S)Nc2cccc(Cl)c2)C1 (stereo unspecified) 16.7%
O=c1c(OC2OC(CO)C(O)C(O)C2OC2OC(CO)C(O)C(O)C2OC2OC(CO)C(O)C(O)C2O)c(-c2ccc(O)c(O)c2)oc2cc(O)cc(O)c12 (stereo unspecified) 7.41%
O=c1c(O[C@@H]2O[C@H](CO)[C@@H](O)[C@H](O)[C@H]2O)c(-c2ccc(O)c(O)c2)oc2cc(O)cc(O)c12 2.85%
C[C@@H]1O[C@@H](OC[C@H]2O[C@@H](Oc3c(-c4ccc(O)cc4)oc4cc(O)cc(O)c4c3=O)[C@H](O)[C@@H](O)[C@@H]2O)[C@H](O)[C@H](O)[C@H]1O 10%
O=c1c(O[C@@H]2O[C@H](CO)[C@H](O)[C@H](O)[C@H]2O)c(-c2ccc(O)c(O)c2)oc2cc(O)cc(O)c12 -2.68%
CC1OC(OC2C(Oc3c(-c4ccc(O)cc4)oc4cc(O)cc(O)c4c3=O)OC(COC3O[C@@H](C)[C@H](O)[C@@H](O)C3O)C(O)C2O)C(O)C(O)C1O (stereo partly specified) 3.2%
C[C@@H]1O[C@@H](OC[C@H]2O[C@@H](Oc3c(-c4ccc(O)c(O)c4)oc4cc(O)cc(O)c4c3=O)[C@H](O)[C@@H](O)[C@@H]2O)[C@H](O)[C@H](O)[C@H]1O 5.24%
CC(=O)N/C(=C\c1ccc(F)cc1)C(=O)NC(C(=O)O)C(C)C (stereo unspecified) 0.16%
O=c1cc(O)nc(SCc2ccccc2)n1-c1ccc(Cl)cc1 7.14%
COc1ccc(NC(=O)CC2SC(=NCc3ccccc3OC)NC2=O)cc1 (stereo unspecified) 0.11%
COc1ccc(NC(=O)CSc2nnc(CC(=O)Nc3ccc(F)cc3)n2C)cc1 6.25%
O=C(COC(=O)C1CCCN1C(=O)C12CC3CC(CC(C3)C1)C2)c1ccc(Br)cc1 (stereo unspecified) 3.8%
Cc1occc1C(=O)N1CCCC(N2CCN(c3ccccc3F)CC2)C1 (stereo unspecified) 7.6%
O=C(NCC1CC1)[C@]1(C(F)(F)F)C[C@H](CCC2CCCCC2)CCCO1 2.31%
Fc1ccc(-c2nnc(CSc3nnc4ccccn34)o2)cc1 14.8%
O=c1cc(-c2ccc(O)cc2)oc2c([C@@H]3O[C@H](CO)[C@@H](O)[C@H](O)[C@H]3O)c(O)c([C@@H]3O[C@H](CO)[C@@H](O)[C@H](O)[C@H]3O)c(O)c12 7.48%
O=c1c(-c2ccc(O)cc2)coc2c(C3O[C@H](CO)[C@@H](O)[C@H](O)[C@H]3O)c(O)ccc12 (stereo partly specified) 24.2%
O=c1cc(-c2ccc(O)cc2)oc2cc(O[C@@H]3O[C@H](CO)[C@@H](O)[C@H](O)[C@H]3O[C@@H]3OC[C@](O)(CO)[C@H]3O)cc(O)c12 8.96%
O=C(O)C1OC(Oc2cc3oc(-c4ccccc4)cc(=O)c3c(O)c2O)C(O)C(O)C1O (stereo unspecified) 17.2%
COc1c(O)cc2c(c1O)C1OC(CO)C(O)C(O)C1OC2=O (stereo unspecified) 2.96%
O=c1cc(-c2ccc(O)cc2)oc2c(C3OCC(O)C(O)C3O)c(O)c(C3OC(CO)C(O)C(O)C3O)c(O)c12 (stereo unspecified) 45.1%
CC(=O)Cc1cc(=O)c2c(C)cc(O)c(C3OC(CO)C(O)C(O)C3O)c2o1 (stereo unspecified) 5.68%
O=c1cc(-c2ccc(O)cc2)oc2c(C3O[C@H](CO)[C@@H](O)[C@H](O)[C@H]3O)c(O)cc(O)c12 (stereo partly specified) 26%
CC(O)CNCCOc1ccccc1-c1ccccc1 (stereo unspecified) 8.76%
CCOC(=O)CN1C(=O)NC(C)(c2ccc(OC(F)F)cc2)C1=O (stereo unspecified) 11.6%
CCC1(C)N=c2c(c(=O)n(C)c(=O)n2C)=NO1 (stereo unspecified) 2.8%
CC(C)CN1C(=O)NC2(CCCc3ccccc32)C1=O (stereo unspecified) 25%
COc1ccc(/C=C(/NC(=O)c2ccc(C)cc2)C(=O)NCC2CCCO2)cc1 (stereo unspecified) 9.41%
CCOC(=O)Nc1nc(-c2ccccc2)c(C(=O)c2ccccc2)s1 10%
c1ccc(C2[C@H]3CN(Cc4cccnc4)[C@H](c4ccccc4)C34CC2(c2cccnc2)C4)cc1 (stereo partly specified) 5.83%
CCOC(=O)CSc1ncnc2c1cnn2-c1ccc(Cl)cc1 2.59%
COC(=O)c1nn(-c2ccccc2)c(Cl)c1/C=N/OCc1c(Cl)cccc1Cl 6.28%
COc1cc2c(cc1OC)CC(=O)N(C)CC2 -0.375%
COc1cc2c(cc1OC)CN(Cc1ccccc1)CC2 4.34%
COc1cc(NC(=O)CN2CCCCC2C)c(C)cc1[N+](=O)[O-] (stereo unspecified) -0.94%
Nn1c(SCC(=O)NC(=O)NCc2ccco2)nnc1-c1ccc(OC(F)F)cc1 19.9%
Cc1ccc(Nc2n[nH]c(C)c2[N+](=O)[O-])cc1 -4.15%
Cc1ccc(Nc2n[nH]c(C)c2[N+](=O)[O-])cc1C 4.58%
O=C(NC1CCN(C(=O)Nc2ccc(F)cc2)CC1)c1ccc(F)cc1 -6.41%
O=C(O)c1cc(S(=O)(=O)O)ccc1O -2.3%
CC1=C/C(=C(\c2ccc(O)c(C)c2)c2ccccc2S(=O)(=O)O)C=CC1=O 1.87%
O=C(NCC(c1cccs1)N1CCOCC1)c1ccc(Cl)cc1 (stereo unspecified) 20.7%
S=C(Nc1ccc(Nc2ccccc2)cc1)N1CCN(c2ncccn2)CC1 26.2%
COc1cc2c(cc1OC)C(Cc1ccc(O)cc1)NCC2 (stereo unspecified) 70.4%
COc1cc2c(cc1O)C(Cc1ccc(O)cc1)NCC2 (stereo unspecified) 14.4%
c1ccc(CCc2nn3c(Cn4nnc5ccccc54)nnc3s2)cc1 -1.97%
O=C1c2ccccc2CCCC12N=NCC2c1cccc2ccccc12 (stereo unspecified) -6.72%
Cc1ncc(CO)c(/C=N/NC(=O)c2ccc(Br)cc2)c1O 3.1%
Cc1ncc(CO)c(/C=N/NC(=O)c2ccc(O)cc2)c1O 4.85%
O=C1C(Cc2ccccc2)Nc2ncnc(N3CCCCC3)c2N1Cc1ccc(Cl)cc1 (stereo unspecified) 23.8%
Oc1ccc(-c2cccc(-c3ccc(O)cc3)n2)cc1 24.3%
Oc1ccc(C2=NNC(c3ccc(O)cc3)=NN2)cc1 6.31%
C=CSc1sc(Cl)c(N2CCOCC2)c1[N+](=O)[O-] 15.5%
C=CS(=O)(=O)c1sc(Cl)c(N2CCOCC2)c1[N+](=O)[O-] 28.6%
Cc1nc(-c2ccc(C(=O)Nc3cccc(Br)c3)cc2)cs1 5.4%
O=C(O)c1cn(CCOc2ccccc2Cl)c2ccccc12 -2.87%
CCNC(=O)NC(=O)CN(C)c1ccccc1 1.38%
COc1ccc(N(CC(=O)Nc2cc(C)on2)S(=O)(=O)c2cc(C)ccc2C)cc1 -9.08%
Cc1cccc(N=Nc2cnc(N)s2)c1 14.7%
COc1cc(C(=O)O)ccc1Cl 8.61%
COc1ccc(/C=C/C(=O)N(Cc2ccccc2)c2ccccn2)cc1OC -1.52%
O=C(/C=C/c1c(F)cccc1Cl)Nc1nc2ccccc2[nH]1 9%
